Among the data in publication PMC11006913 are binding signal values, retold here.

Holding throughout (assay): PBM; 200 nM protein, PBS
Conditions in all cases: dsDNA, one strand shown

The target in test [1] is HOXB9 (Homo sapiens, UniProt P17482 171-250, T197M).
The target of test [2] is HOXC9 (Homo sapiens, UniProt P31274 178-260, K195R).
The target of test [3] is HOXA7 (Homo sapiens, UniProt P31268 116-202).
The target of test [4] is HOXC10 (Homo sapiens, UniProt Q9NYD6 254-340).
Test [5] has as its target HOXB6 (Homo sapiens, UniProt P17509 132-218, K202E).
Test [6] concerns the target HOXB9 (Homo sapiens, UniProt P17482 171-250).
Test [7] concerns the target HOXC9 (Homo sapiens, UniProt P31274 178-260).
For test [8], the target named is MSX2 (Homo sapiens, UniProt P35548 130-214, R199I).
Test [9] deals with HOXD13 (Homo sapiens, UniProt P35453 263-343, T313R).
The target in test [10] is HOXC9 (Homo sapiens, UniProt P31274 178-260, R193K).
Test [11] concerns the target HOXC10 (Homo sapiens, UniProt Q9NYD6 254-340, K271E).
Test [12] addresses MSX2 (Homo sapiens, UniProt P35548 130-214).
Test [13] addresses HOXB9 (Homo sapiens, UniProt P17482 171-250, R186Q).
Test [14] concerns the target HOXC9 (Homo sapiens, UniProt P31274 178-260, R222W).
For test [15], the target named is MSX2 (Homo sapiens, UniProt P35548 130-214, F161Y).
Test [16] concerns the target HOXA7 (Homo sapiens, UniProt P31268 116-202, W177C).
In test [17] the target is HOXB6 (Homo sapiens, UniProt P17509 132-218).
Test [18] deals with T1, VENTX (Homo sapiens, UniProt O95231 78-163, R121Q).
T1 sequence: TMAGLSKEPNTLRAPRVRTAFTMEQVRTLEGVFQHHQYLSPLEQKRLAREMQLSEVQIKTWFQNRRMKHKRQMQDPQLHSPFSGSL

In test [19] the target is T2, VENTX (Homo sapiens, UniProt O95231 78-163).
T2 sequence: T1 sequence with Q44R

The target of test [20] is T3, VENTX (Homo sapiens, UniProt O95231 78-163, Y115F).
T3 sequence: T1 sequence with Y38F, Q44R

In test [21] the target is VAX1 (Homo sapiens, UniProt Q5SQQ9 86-172).
The target of test [22] is VAX1 (Homo sapiens, UniProt Q5SQQ9 86-172, T142I).
Test [23] addresses VAX1 (Homo sapiens, UniProt Q5SQQ9 86-172, K157R).
In a further test the target is ALX4 (Homo sapiens, UniProt Q9H161 200-286, Q225E).
Test [24] addresses HOXD13 (Homo sapiens, UniProt P35453 263-343).
Test [25] addresses HOXD13 (Homo sapiens, UniProt P35453 263-343, T313A).
Test [26] deals with PRRX1 (Homo sapiens, UniProt P54821 80-166, F113S).
Test [27] deals with PRRX1 (Homo sapiens, UniProt P54821 80-166).
The next test concerns the target ALX3 (Homo sapiens, UniProt O95076 139-225, N203Q).

Residue numbers refer to the chain shown, from its start.

Sequence of HOXB6 (Homo sapiens, UniProt P17509 132-218, K202E) (P17509 132-218 K202E): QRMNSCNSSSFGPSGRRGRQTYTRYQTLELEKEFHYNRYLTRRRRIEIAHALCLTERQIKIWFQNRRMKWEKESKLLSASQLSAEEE
Sequence of HOXC10 (Homo sapiens, UniProt Q9NYD6 254-340) (Q9NYD6 254-340): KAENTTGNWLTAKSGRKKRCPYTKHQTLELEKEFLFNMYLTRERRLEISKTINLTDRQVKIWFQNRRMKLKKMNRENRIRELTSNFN
Sequence of HOXB9 (Homo sapiens, UniProt P17482 171-250) (P17482 171-250): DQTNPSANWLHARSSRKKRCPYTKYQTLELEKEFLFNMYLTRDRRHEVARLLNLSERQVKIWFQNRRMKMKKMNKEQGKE
Sequence of HOXB9 (Homo sapiens, UniProt P17482 171-250, T197M) (P17482 171-250 T197M): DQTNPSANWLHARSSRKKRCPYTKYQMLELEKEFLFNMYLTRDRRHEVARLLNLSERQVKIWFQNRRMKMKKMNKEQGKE
Sequence of HOXD13 (Homo sapiens, UniProt P35453 263-343) (P35453 263-343): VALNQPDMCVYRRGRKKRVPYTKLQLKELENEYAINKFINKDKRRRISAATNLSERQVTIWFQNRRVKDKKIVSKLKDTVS
Sequence of HOXB9 (Homo sapiens, UniProt P17482 171-250, R186Q) (P17482 171-250 R186Q): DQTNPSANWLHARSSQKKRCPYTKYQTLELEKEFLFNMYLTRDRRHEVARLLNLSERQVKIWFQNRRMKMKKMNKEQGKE
Sequence of HOXC9 (Homo sapiens, UniProt P31274 178-260) (P31274 178-260): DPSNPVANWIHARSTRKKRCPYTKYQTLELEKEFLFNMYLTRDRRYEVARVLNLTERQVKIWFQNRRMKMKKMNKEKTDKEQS
Sequence of HOXD13 (Homo sapiens, UniProt P35453 263-343, T313A) (P35453 263-343 T313A): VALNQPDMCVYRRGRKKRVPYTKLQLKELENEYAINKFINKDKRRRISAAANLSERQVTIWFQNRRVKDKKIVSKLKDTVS
Sequence of HOXC9 (Homo sapiens, UniProt P31274 178-260, R222W) (P31274 178-260 R222W): as the sequence (P31274 178-260) above, with R45W counted along it
Sequence of HOXC9 (Homo sapiens, UniProt P31274 178-260, K195R) (P31274 178-260 K195R): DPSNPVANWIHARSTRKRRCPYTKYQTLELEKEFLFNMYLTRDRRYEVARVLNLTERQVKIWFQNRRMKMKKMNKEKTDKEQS
Sequence of HOXC9 (Homo sapiens, UniProt P31274 178-260, R193K) (P31274 178-260 R193K): as the sequence (P31274 178-260) above, with R16K counted along it
Sequence of HOXD13 (Homo sapiens, UniProt P35453 263-343, T313R) (P35453 263-343 T313R): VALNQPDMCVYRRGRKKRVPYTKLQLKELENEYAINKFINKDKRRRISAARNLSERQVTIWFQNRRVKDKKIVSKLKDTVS
Sequence of HOXC10 (Homo sapiens, UniProt Q9NYD6 254-340, K271E) (Q9NYD6 254-340 K271E): as the sequence (Q9NYD6 254-340) above, with K18E counted along it
Sequence of HOXA7 (Homo sapiens, UniProt P31268 116-202) (P31268 116-202): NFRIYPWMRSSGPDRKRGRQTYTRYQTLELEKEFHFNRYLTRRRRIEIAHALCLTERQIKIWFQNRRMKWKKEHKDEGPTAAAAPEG
Sequence of HOXB6 (Homo sapiens, UniProt P17509 132-218) (P17509 132-218): as the sequence (P17509 132-218 K202E) above, with E71K counted along it
Sequence of HOXA7 (Homo sapiens, UniProt P31268 116-202, W177C) (P31268 116-202 W177C): as the sequence (P31268 116-202) above, with W62C counted along it
Sequence of MSX2 (Homo sapiens, UniProt P35548 130-214, F161Y) (P35548 130-214 F161Y): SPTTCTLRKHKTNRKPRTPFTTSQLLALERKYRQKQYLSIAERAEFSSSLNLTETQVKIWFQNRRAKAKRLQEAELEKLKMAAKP
Sequence of ALX4 (Q9H161 200-286 Q225E): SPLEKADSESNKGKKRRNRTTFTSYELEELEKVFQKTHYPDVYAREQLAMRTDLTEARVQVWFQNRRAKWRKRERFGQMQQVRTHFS
Sequence of MSX2 (Homo sapiens, UniProt P35548 130-214, R199I) (P35548 130-214 R199I): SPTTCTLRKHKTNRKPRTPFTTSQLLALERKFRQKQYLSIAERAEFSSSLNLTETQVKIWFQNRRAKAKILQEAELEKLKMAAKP
Sequence of VAX1 (Homo sapiens, UniProt Q5SQQ9 86-172, T142I) (Q5SQQ9 86-172 T142I): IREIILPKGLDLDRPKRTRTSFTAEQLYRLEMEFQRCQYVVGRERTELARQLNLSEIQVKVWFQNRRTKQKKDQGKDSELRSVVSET
Sequence of VAX1 (Homo sapiens, UniProt Q5SQQ9 86-172) (Q5SQQ9 86-172): as the sequence (Q5SQQ9 86-172 T142I) above, with I57T counted along it
Sequence of ALX3 (O95076 139-225 N203Q): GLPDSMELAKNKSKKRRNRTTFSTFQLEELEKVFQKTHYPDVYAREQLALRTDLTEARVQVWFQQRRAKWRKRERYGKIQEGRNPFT
Sequence of PRRX1 (Homo sapiens, UniProt P54821 80-166, F113S) (P54821 80-166 F113S): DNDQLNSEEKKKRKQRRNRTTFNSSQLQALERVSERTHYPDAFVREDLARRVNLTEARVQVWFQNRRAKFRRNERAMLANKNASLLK
Sequence of PRRX1 (Homo sapiens, UniProt P54821 80-166) (P54821 80-166): as the sequence (P54821 80-166 F113S) above, with S34F counted along it
Sequence of VAX1 (Homo sapiens, UniProt Q5SQQ9 86-172, K157R) (Q5SQQ9 86-172 K157R): as the sequence (Q5SQQ9 86-172 T142I) above, with I57T, K72R counted along it
Sequence of MSX2 (Homo sapiens, UniProt P35548 130-214) (P35548 130-214): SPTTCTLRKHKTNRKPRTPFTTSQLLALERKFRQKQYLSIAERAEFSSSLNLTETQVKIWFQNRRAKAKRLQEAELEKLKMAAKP

For ATTTAATG, the binding signal with HOXB9 [1] was 10.2 upbm affinity estimate (log intensity, higher = more binding, comparable within an allelic series); with HOXC9 [2], 13.1 upbm affinity estimate (log intensity, higher = more binding, comparable within an allelic series); in the test with HOXA7 [3], 11.3 upbm affinity estimate (log intensity, higher = more binding, comparable within an allelic series); in the test with HOXC10 [4], 12.4 upbm affinity estimate (log intensity, higher = more binding, comparable within an allelic series); in the test with HOXB6 [5], 10.1 upbm affinity estimate (log intensity, higher = more binding, comparable within an allelic series); in the test with HOXB9 [6], 12.3 upbm affinity estimate (log intensity, higher = more binding, comparable within an allelic series). The binding signal with HOXC9 [7] was 13 upbm affinity estimate (log intensity, higher = more binding, comparable within an allelic series); with MSX2 [8] it was 11.4 upbm affinity estimate (log intensity, higher = more binding, comparable within an allelic series); in the test with HOXD13 [9] it was 10.7 upbm affinity estimate (log intensity, higher = more binding, comparable within an allelic series); in the test with HOXC9 [10], 13 upbm affinity estimate (log intensity, higher = more binding, comparable within an allelic series); in the test with HOXC10 [11], 12.2 upbm affinity estimate (log intensity, higher = more binding, comparable within an allelic series); with MSX2 [12] it was 12.2 upbm affinity estimate (log intensity, higher = more binding, comparable within an allelic series). The binding signal in the test with HOXB9 [13] is 12.1 upbm affinity estimate (log intensity, higher = more binding, comparable within an allelic series); with HOXC9 [14] it was 11.2 upbm affinity estimate (log intensity, higher = more binding, comparable within an allelic series); in the test with MSX2 [15], 12 upbm affinity estimate (log intensity, higher = more binding, comparable within an allelic series); with HOXA7 [16] it was 8.91 upbm affinity estimate (log intensity, higher = more binding, comparable within an allelic series); with HOXB6 [17], 11.9 upbm affinity estimate (log intensity, higher = more binding, comparable within an allelic series).
As to GCGCGAAC, the binding signal is 8.01 upbm affinity estimate (log intensity, higher = more binding, comparable within an allelic series) with VENTX [18]; 8 upbm affinity estimate (log intensity, higher = more binding, comparable within an allelic series) with VENTX [19]; 8.06 upbm affinity estimate (log intensity, higher = more binding, comparable within an allelic series) in the test with VENTX [20]; 7.03 upbm affinity estimate (log intensity, higher = more binding, comparable within an allelic series) in the test with VAX1 [21]; 7.1 upbm affinity estimate (log intensity, higher = more binding, comparable within an allelic series) in the test with VAX1 [22]; 7.1 upbm affinity estimate (log intensity, higher = more binding, comparable within an allelic series) with VAX1 [23].
For TAATAAAA, the binding signal in the test with HOXB9 [1] is 10.1 upbm affinity estimate (log intensity, higher = more binding, comparable within an allelic series); with HOXC9 [2], 13.2 upbm affinity estimate (log intensity, higher = more binding, comparable within an allelic series); in the test with HOXC10 [4] it was 13 upbm affinity estimate (log intensity, higher = more binding, comparable within an allelic series); with ALX4, 11.8 upbm affinity estimate (log intensity, higher = more binding, comparable within an allelic series); with HOXB9 [6], 12.6 upbm affinity estimate (log intensity, higher = more binding, comparable within an allelic series); in the test with HOXC9 [7], 13.2 upbm affinity estimate (log intensity, higher = more binding, comparable within an allelic series). The binding signal was 11.1 upbm affinity estimate (log intensity, higher = more binding, comparable within an allelic series) with HOXD13 [9]; 13.1 upbm affinity estimate (log intensity, higher = more binding, comparable within an allelic series) with HOXC9 [10]; 12.1 upbm affinity estimate (log intensity, higher = more binding, comparable within an allelic series) with HOXD13 [24]; 12.5 upbm affinity estimate (log intensity, higher = more binding, comparable within an allelic series) with HOXC10 [11]; 12.1 upbm affinity estimate (log intensity, higher = more binding, comparable within an allelic series) with HOXD13 [25]; 12.2 upbm affinity estimate (log intensity, higher = more binding, comparable within an allelic series) in the test with HOXB9 [13]. The binding signal in the test with HOXC9 [14] is 11.7 upbm affinity estimate (log intensity, higher = more binding, comparable within an allelic series).
Take GTAATAAA: the binding signal with HOXB9 [1] was 10.1 upbm affinity estimate (log intensity, higher = more binding, comparable within an allelic series); in the test with HOXC9 [2] it was 13.2 upbm affinity estimate (log intensity, higher = more binding, comparable within an allelic series); in the test with HOXA7 [3] it was 11.4 upbm affinity estimate (log intensity, higher = more binding, comparable within an allelic series); with HOXC10 [4], 13 upbm affinity estimate (log intensity, higher = more binding, comparable within an allelic series); in the test with HOXB6 [5], 9.9 upbm affinity estimate (log intensity, higher = more binding, comparable within an allelic series); with HOXB9 [6], 12.6 upbm affinity estimate (log intensity, higher = more binding, comparable within an allelic series). For the same sequence, the binding signal with HOXC9 [7] was 13.3 upbm affinity estimate (log intensity, higher = more binding, comparable within an allelic series); in the test with HOXD13 [9], 11 upbm affinity estimate (log intensity, higher = more binding, comparable within an allelic series); in the test with HOXC9 [10] it was 13.2 upbm affinity estimate (log intensity, higher = more binding, comparable within an allelic series); with HOXD13 [24], 12.1 upbm affinity estimate (log intensity, higher = more binding, comparable within an allelic series); in the test with HOXC10 [11], 12.6 upbm affinity estimate (log intensity, higher = more binding, comparable within an allelic series); with HOXD13 [25], 11.9 upbm affinity estimate (log intensity, higher = more binding, comparable within an allelic series). The binding signal is 12.3 upbm affinity estimate (log intensity, higher = more binding, comparable within an allelic series) in the test with HOXB9 [13]; 11.4 upbm affinity estimate (log intensity, higher = more binding, comparable within an allelic series) with HOXC9 [14]; 8.79 upbm affinity estimate (log intensity, higher = more binding, comparable within an allelic series) with HOXA7 [16]; 11.8 upbm affinity estimate (log intensity, higher = more binding, comparable within an allelic series) in the test with HOXB6 [17].
Consider CCGATTAC, for which the binding signal was 10.3 upbm affinity estimate (log intensity, higher = more binding, comparable within an allelic series) with VENTX [18]; 9.76 upbm affinity estimate (log intensity, higher = more binding, comparable within an allelic series) with PRRX1 [26]; 10.4 upbm affinity estimate (log intensity, higher = more binding, comparable within an allelic series) in the test with VENTX [20]; 11.8 upbm affinity estimate (log intensity, higher = more binding, comparable within an allelic series) with PRRX1 [27].
ATAATAAT: the binding signal with HOXB9 [1] is 9.97 upbm affinity estimate (log intensity, higher = more binding, comparable within an allelic series); in the test with HOXC9 [2], 12.6 upbm affinity estimate (log intensity, higher = more binding, comparable within an allelic series); in the test with HOXB6 [5], 10 upbm affinity estimate (log intensity, higher = more binding, comparable within an allelic series); with ALX3, 8.6 upbm affinity estimate (log intensity, higher = more binding, comparable within an allelic series).
Turning to ACCATAAA, the binding signal in the test with HOXB9 [1] is 9.6 upbm affinity estimate (log intensity, higher = more binding, comparable within an allelic series); with HOXC9 [2], 12.5 upbm affinity estimate (log intensity, higher = more binding, comparable within an allelic series); with HOXC10 [4] it was 12.3 upbm affinity estimate (log intensity, higher = more binding, comparable within an allelic series); with HOXB9 [6] it was 11.9 upbm affinity estimate (log intensity, higher = more binding, comparable within an allelic series); in the test with HOXC9 [7], 12.8 upbm affinity estimate (log intensity, higher = more binding, comparable within an allelic series); with HOXD13 [9] it was 10.8 upbm affinity estimate (log intensity, higher = more binding, comparable within an allelic series). Besides, the binding signal with HOXC9 [10] is 12.7 upbm affinity estimate (log intensity, higher = more binding, comparable within an allelic series); with HOXD13 [24], 12 upbm affinity estimate (log intensity, higher = more binding, comparable within an allelic series); with HOXC10 [11] it was 11.5 upbm affinity estimate (log intensity, higher = more binding, comparable within an allelic series); with HOXD13 [25], 11.7 upbm affinity estimate (log intensity, higher = more binding, comparable within an allelic series); in the test with HOXB9 [13], 11.6 upbm affinity estimate (log intensity, higher = more binding, comparable within an allelic series); with HOXC9 [14], 10.9 upbm affinity estimate (log intensity, higher = more binding, comparable within an allelic series).
